Experimental data: PubChem BioAssay
Activity calls are given as the source filed them.

Tests used:
[1] = test system: Plasmodium falciparum Sir2 (PF13_0152, Sir2A); test: Plasmodium falciparum Sir2A binding compounds – biochemical, small-molecule microarray, 635 nm fluorescence, primary screen (AID 1098); conditions: fluorescence 635 nm, higher = more signal;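 note: score merges spot fluorescence intensity with its signal-to-noise ratio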
[2] = probe aDKK1 binding to arrayed compounds – biochemical, biotinylated probe, 635/667 nm fluorescence, primary screen (AID 1099); conditions: small-molecule microarray, higher = more signal;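 note: score merges 667nm spot fluorescence with signal to noise across triplicate slides; reference of the scale not given here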
[3] = probe aCHRDL2 binding to arrayed compounds – biochemical, biotinylated probe, 635/667 nm fluorescence, primary screen (AID 1100); conditions: small-molecule microarray, higher = more signal
[4] = change in splice reporter luminescence, either direction, cell-based, HEK293, spliceosome inhibition project, primary screen (AID 1101); conditions: HEK293 splicing luciferase reporter, 24 h, higher = more signal, called active from +8 up or from −8 down;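 note: HEK293 cells carrying a splicing-competent luciferase reporter gene; test concentration not given here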
[5] = target: Fibroblast growth factor 10 (Homo sapiens) (UniProt O15520); test: compounds binding fibroblast growth factor 10 – biochemical, small-molecule microarray, 635 nm fluorescence, primary screen (AID 1102); conditions: FGF10 binding, fluorescence 635 nm, higher = more signal
[6] = test system: glycogen synthase kinase-3 (GSK3A per assay name; protocol says GSK3B); test: compounds binding glycogen synthase kinase-3 – biochemical, small-molecule microarray, 635 nm fluorescence, GSK3A, primary screen (AID 1103); conditions: fluorescence 635 nm, higher = more signal; note: the record names both GSK3A and GSK3B
[7] = target: Epidermal growth factor receptor (Homo sapiens) (UniProt P00533); test: compounds binding epidermal growth factor receptor – biochemical, small-molecule microarray, 635 nm fluorescence, primary screen (AID 1104); conditions: EGFR binding, higher = more signal;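 note: score merges 667 nm emission intensity with spot signal to noise over triplicate slides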
[8] = target: Follistatin-related protein 3 (Homo sapiens) (UniProt O95633); test: compounds binding follistatin-related protein 3 – biochemical, small-molecule microarray, 635 nm fluorescence, primary screen (AID 1105); conditions: FSTL3 binding, higher = more signal;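 note: score merges emission near 667 nm and signal to noise per printed spot across three slides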
[9] = target: Dickkopf-related protein 1 (Homo sapiens) (UniProt O94907); test: small molecules binding DKK1 protein – biochemical, small-molecule microarray, 635 nm fluorescence scan, primary screen (AID 1106); conditions: higher = more signal;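 note: score merges emission near 667 nm with signal to noise over three replicate slides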
[10] = test system: Inhibin beta A chain (activin A); test: small molecules binding activin A – biochemical, small-molecule microarray, 635 nm fluorescence scan, primary screen (AID 1107); conditions: INHBA, higher = more signal;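 note: mouse activin A protein probed at 4.33 µg/mL on printed slides; score merges bound-protein fluorescence near 667 nm with spot signal-to-noise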

Follistatin-related protein 3 (Homo sapiens), sequence (O95633 whole entry, looked up): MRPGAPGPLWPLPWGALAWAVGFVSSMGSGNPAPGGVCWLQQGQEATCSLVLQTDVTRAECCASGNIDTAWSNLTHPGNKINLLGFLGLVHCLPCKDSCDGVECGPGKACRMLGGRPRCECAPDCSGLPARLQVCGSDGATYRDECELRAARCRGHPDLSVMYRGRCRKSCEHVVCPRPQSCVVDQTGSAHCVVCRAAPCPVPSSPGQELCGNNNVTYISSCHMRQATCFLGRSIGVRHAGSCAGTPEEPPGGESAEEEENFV
Dickkopf-related protein 1 (Homo sapiens), sequence (O94907 whole entry, looked up): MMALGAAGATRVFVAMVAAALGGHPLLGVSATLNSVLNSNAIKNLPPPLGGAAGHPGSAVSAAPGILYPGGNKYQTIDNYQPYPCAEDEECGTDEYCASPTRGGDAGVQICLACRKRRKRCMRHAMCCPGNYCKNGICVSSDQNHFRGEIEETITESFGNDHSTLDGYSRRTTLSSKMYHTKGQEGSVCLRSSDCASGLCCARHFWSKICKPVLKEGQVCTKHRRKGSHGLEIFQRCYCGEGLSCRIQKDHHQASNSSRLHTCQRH
Epidermal growth factor receptor (Homo sapiens), sequence (P00533 whole entry, looked up): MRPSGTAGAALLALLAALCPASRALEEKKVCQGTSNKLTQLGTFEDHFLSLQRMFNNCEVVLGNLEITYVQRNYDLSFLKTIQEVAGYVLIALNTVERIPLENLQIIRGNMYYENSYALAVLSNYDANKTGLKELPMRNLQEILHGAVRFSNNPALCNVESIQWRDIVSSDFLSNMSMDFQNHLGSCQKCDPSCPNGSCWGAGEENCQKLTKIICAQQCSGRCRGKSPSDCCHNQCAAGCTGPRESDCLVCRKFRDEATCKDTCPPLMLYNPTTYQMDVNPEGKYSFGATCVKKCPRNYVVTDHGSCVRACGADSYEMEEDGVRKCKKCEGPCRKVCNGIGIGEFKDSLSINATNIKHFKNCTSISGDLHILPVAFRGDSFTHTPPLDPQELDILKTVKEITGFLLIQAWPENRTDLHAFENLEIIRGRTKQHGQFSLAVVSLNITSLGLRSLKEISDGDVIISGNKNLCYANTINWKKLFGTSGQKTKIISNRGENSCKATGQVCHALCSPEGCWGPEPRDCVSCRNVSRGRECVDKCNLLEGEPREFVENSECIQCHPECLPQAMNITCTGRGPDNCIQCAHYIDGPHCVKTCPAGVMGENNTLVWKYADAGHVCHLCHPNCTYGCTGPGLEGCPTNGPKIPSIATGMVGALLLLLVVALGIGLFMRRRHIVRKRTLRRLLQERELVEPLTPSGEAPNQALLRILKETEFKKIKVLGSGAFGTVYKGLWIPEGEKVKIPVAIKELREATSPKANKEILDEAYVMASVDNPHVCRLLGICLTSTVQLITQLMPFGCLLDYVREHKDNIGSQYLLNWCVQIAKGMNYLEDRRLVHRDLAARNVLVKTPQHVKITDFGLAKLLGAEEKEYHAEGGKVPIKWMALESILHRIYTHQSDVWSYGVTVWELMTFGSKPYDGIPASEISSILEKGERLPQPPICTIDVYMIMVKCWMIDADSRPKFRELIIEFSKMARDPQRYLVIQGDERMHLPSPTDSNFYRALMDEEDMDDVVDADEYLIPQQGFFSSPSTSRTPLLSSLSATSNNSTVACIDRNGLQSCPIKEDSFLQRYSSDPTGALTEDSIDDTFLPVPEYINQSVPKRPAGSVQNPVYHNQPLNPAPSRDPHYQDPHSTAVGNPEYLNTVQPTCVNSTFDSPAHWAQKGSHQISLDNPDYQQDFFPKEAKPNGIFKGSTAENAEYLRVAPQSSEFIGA
Fibroblast growth factor 10 (Homo sapiens), sequence (O15520 whole entry, looked up): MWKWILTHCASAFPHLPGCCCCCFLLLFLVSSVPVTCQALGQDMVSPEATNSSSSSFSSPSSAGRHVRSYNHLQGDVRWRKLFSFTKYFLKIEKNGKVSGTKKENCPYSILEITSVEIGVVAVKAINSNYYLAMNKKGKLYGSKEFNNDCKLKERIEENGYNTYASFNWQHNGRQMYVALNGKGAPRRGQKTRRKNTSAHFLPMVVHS

| SMILES | composite z-score [1] | composite z-score [2] | composite z-score [3] | z-score [4] | composite z-score [5] | composite z-score [6] | composite z-score [7] | composite z-score [8] | composite z-score [9] | composite z-score [10] |
| --- | --- | --- | --- | --- | --- | --- | --- | --- | --- | --- |
| COCCOC(=O)N1C(=O)[C@@]2(c3ccccc31)[C@H](c1ccc(O)cc1)N1[C@H](c3ccccc3)[C@H](c3ccccc3)OC(=O)[C@H]1[C@@H]2C(=O)N1CCCCCCC1 | 1.81 | 2.94 | 1.68 | -0.682 (inactive) | 1.39 | 1.37 | 1.76 | 1.69 | 2.31 | 1.96 |
| O=C1c2ccccc2[C@@]2(Cc3ccccc3N(Cc3ccccc3)C2=O)[C@H](c2ccc(CO)cc2)N1Cc1ccccc1Cl | -0.493 | -0.0131 | 0.28 | -1.06 (inactive) | -0.377 | -1.35 | -0.804 | -0.277 | -0.666 | 0.54 |
| Cc1ccc(S[C@]2(C(=O)NCCCN(C)C)CC(=O)N(C3Cc4ccccc4C3)[C@@H]2c2ccc(CO)cc2I)cc1 | 1.58 | 0.182 | 0.932 | -1.53 (inactive) | -0.795 | -0.719 | -0.487 | -0.335 | -0.976 | 0.794 |
| [N-]=[N+]=Nc1ccccc1[C@H]1OC(c2ccc(OCCCO)cc2)=N[C@@]1(Cc1ccccc1)C(=O)NCC(O)CO (stereo not given in full) | 0.315 | 0.78 | 0.981 | -0.562 (inactive) | -0.0795 | 0.0637 | -0.942 | -0.283 | -0.535 | 0.647 |
| Cc1ccc(S[C@]2(C(=O)NCC(F)(F)F)CC(=O)N(Cc3ccccc3C(F)(F)F)[C@@H]2c2ccc(CO)cc2)cc1 | -0.57 | 0.228 | 0.942 | 0.338 (inactive) | -0.83 | -1.23 | -0.548 | -1.51 | -1.07 | 0.247 |
| Cc1ccc(C(C)CC(O)C2C=CC3C(=O)N(C)C(=O)C3N2Nc2ccccc2)o1 (stereo not given) | 0.84 | 0.169 | 0.778 | 1.27 (inactive) | 1.19 | 1.25 | 1 | 1.39 | 0.593 | 0.989 |
| C=C1C(=O)C=C2CN(C(=O)c3ccccc3)[C@@](Cc3ccc(OC)cc3)(C(=O)OC)[C@@H]12 | 1.14 | 1.18 | 1.18 | -2.15 (inactive) | 1.38 | 0.681 | 0.369 | 1.37 | -0.399 | 0.516 |
| CN(C)CCCC[C@@H]1NC(=O)[C@@H]2C[C@H](C(=O)NCCCCCCNC(=O)CS)[C@H](c3ccc(O)cc3)N2C1=O | 0.73 | -0.165 | -0.294 | 1.06 (inactive) | 1.34 | 1.24 | 0.954 | 0.997 | 1.31 | 0.277 |
| OCCCC1=CC(c2ccc(CN3CCCC3)cc2)N(Cc2cccc(OC(F)(F)F)c2)CC1 (stereo not given) | 0.203 | -0.0082 | 0.983 | -1.35 (inactive) | -0.327 | -0.517 | 0.297 | 0.0596 | 0.0657 | 1.65 |
| NC(=O)NCC#Cc1ccc2c(c1)[C@]1(C(=O)N2)[C@H](c2ccc(OCCO)cc2)N2[C@H](c3ccccc3)[C@H](c3ccccc3)OC(=O)[C@H]2[C@@H]1C(=O)O | 1.05 | 0.151 | 0.654 | -0.708 (inactive) | -0.808 | -1.84 | -0.716 | -0.567 | -0.57 | 0.993 |
| CCCCCCc1nc(-c2ccc(-c3ccc(Cl)c(Cl)c3)o2)cc2c1[Si](C(C)C)(C(C)C)OC2 | -0.143 | -0.269 | 0.207 | -2.26 (inactive) | -1.31 | -1.22 | -1.01 | -0.816 | -0.793 | 0.522 |
| O=C1OCCC=C[C@H]2OC34C=CCN(c5ccc6ccccc6c5)C(=O)[C@H]3N(CCO)C(=O)[C@@H]4C12 (stereo not given in full) | 1.89 | -0.886 | -0.465 | -0.502 (inactive) | -0.0326 | -0.327 | -0.405 | -0.114 | -0.951 | -0.666 |
| C=CCNC(=O)[C@H]1[C@@H]2C(=O)O[C@@H](c3ccccc3)[C@@H](c3ccccc3)N2[C@@H](c2ccccc2OCCO)[C@]12C(=O)N(C(=O)OCCOC)c1ccc(C#Cc3ccc(OC)cc3)cc12 | 0.801 | 0.256 | 0.581 | 0.522 (inactive) | 0.654 | 1.06 | 0.301 | 0.0527 | -0.163 | 0.032 |
| COc1ccc(C(O)C2C=CC3C(=O)N(C)C(=O)C3N2N(c2ccccc2)c2ccccc2)cc1 (stereo not given) | 1.59 | 0.996 | 0.93 | 1.09 (inactive) | 0.434 | 0.243 | -0.0923 | 0.585 | -0.128 | 1.32 |
